From PubChem BioAssay (NCI)
About 79,000 compounds went through this panel and 15% of them were active in at least one assay; those are over-represented in the sample as a whole. Rule as the data show it: active = growth inhibition above about 70%; inactive = the rest.

Legend:
[1] = NCI Yeast Anticancer Drug Screen. Data for the rad50 strain (AID 155);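 also: 0% = growth of vehicle-only cultures of the same strain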; details: S. cerevisiae rad50 strain growth inhibition; at 50.0 µM; stronger effect = higher value
How it was run: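 Vehicle-treated cultures provide the reference for the growth inhibition reported for compound-exposed, repair-deficient yeast.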

[2] = NCI Yeast Anticancer Drug Screen. Data for the mec2-1 strain (AID 157); details: S. cerevisiae mec2-1 strain, at 50.0 µM, stronger effect = higher value
How it was run: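 Yeast mec2-1 mutant treated with compound. Readout: growth inhibition vs vehicle controls.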

[3] = NCI Yeast Anticancer Drug Screen. Data for the sgs1 mgt1 strain (AID 161);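 also: 0% = growth of cultures given vehicle only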; details: S. cerevisiae sgs1 mgt1 strain, at 50.0 µM, stronger effect = higher value
How it was run: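 Genetically altered yeast, compound exposure, growth inhibition relative to vehicle.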

[4] = NCI Yeast Anticancer Drug Screen. Data for the cln2 rad14 strain (AID 165);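 also: 0% = growth equal to vehicle treated cultures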; details: S. cerevisiae cln2 rad14 strain, at 50.0 µM, stronger effect = higher value
How it was run: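 cln2 rad14 yeast strain; compound exposure; growth inhibition read vs vehicle controls.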

[5] = NCI Yeast Anticancer Drug Screen. Data for the bub3 strain (AID 167); details: S. cerevisiae bub3 mutant strain, at 50.0 µM, stronger effect = higher value
How it was run: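 Mutant yeast screening strain plus compound; vehicle-treated cultures serve as the 0% inhibition reference.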

[6] = NCI Yeast Anticancer Drug Screen. Data for the mlh1 rad18 strain (AID 175); details: S. cerevisiae mlh1 rad18 strain growth inhibition; at 50.0 µM; stronger effect = higher value
How it was run: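 Yeast w/ defined DNA-repair lesions; compound exposure; growth vs vehicle controls → % inhibition.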

Measured: growth inhibition

Cc1c(-c2ccccc2)c2ccccc2c2ccccc12
inactive: [1] -10% | [2] -15.6% | [3] -4.25% | [4] 0.1% | [5] 2.2% | [6] -14.4%

CC1CCC2(CC1)OC(C)C(C)O2 (stereo not drawn)
inactive: [1] 20.1% | [2] -2.4% | [3] 4.9% | [4] -34.6% | [5] 28.8% | [6] 10.7%

CS/C(=N\S(=O)(=O)c1cc(C)c(Cl)cc1Cl)NNc1cnc2ccccc2n1
inactive: [1] -12.1% | [2] -23.4% | [3] -7.1% | [4] 11.9% | [5] -17.2% | [6] 1.7%

CCCCC1NC(=O)OC1=O (stereo not drawn)
inactive: [1] -23.6% | [2] -31.4% | [3] -11.2% | [4] 1.9% | [5] -20.2% | [6] -33.4%

CCCCCCC(NC(C)=O)C(=O)O (stereo not drawn)
inactive: [1] 3.85% | [2] -4.7% | [3] 13.9% | [4] 6.35% | [5] 4.3% | [6] 3.5%

O=[N+]([O-])c1ccc(-c2ccc([N+](=O)[O-])cc2)cc1
inactive: [1] -2.05% | [2] -0.95% | [3] 7.7% | [4] -38.5% | [5] 22.6% | [6] -13.3%

COC(=O)CNC(=O)C(Cc1ccccc1)NC(=O)OCc1ccccc1 (stereo not drawn)
inactive: [1] -4.95% | [2] -3.75% | [3] -1.55% | [4] 1.9% | [5] 15.8% | [6] -3.3%

CN(CC1=C(O)C(=O)C(CN(C)Cc2c(O)ccc3ccccc23)=C(O)C1=O)Cc1c(O)ccc2ccccc12
inactive: [1] 30.7% | [2] 4.85% | [3] 34.1% | [4] -1.25% | [5] 5.3% | [6] 28.9%

COc1c(C)c(C)c(OC)c(CC(=O)O)c1C
inactive: [1] -3.05% | [2] -0.6% | [3] -3.7% | [4] -34.9% | [5] -17.7% | [6] 4.9%

CC(C)C1NC(C(=O)O)C(C)(C)S1 (stereo not drawn)
inactive: [1] 1.75% | [2] 6.6% | [3] -1.6% | [4] 4.05% | [5] 0.35% | [6] -16.1%

COc1cc2c3c(c1OC)C1(C=CC(=O)C=C1)CC3NCC2 (stereo not drawn)
inactive: [1] -45.9% | [2] -4.8% | [3] -8.5% | [4] -10.1% | [5] -18.9% | [6] -45.6%

CC(C)(C)OC(=O)CC(O)c1ccccc1 (stereo not drawn)
inactive: [1] 3.8% | [2] -2.9% | [3] 3.65% | [4] -2.45% | [5] -3.7% | [6] 20.8%

CC(=O)COc1cccc2ccccc12
inactive: [1] -1.15% | [2] -3.1% | [3] -2.05% | [4] -36.4% | [5] -23.8% | [6] -2.35%

COc1ccc(/C=N/N=C/c2ccc(OC)cc2)cc1
inactive: [1] 22.3% | [2] 0.7% | [3] -14.1% | [4] -34.5% | [5] -19.8% | [6] 17.8%

O=[N+]([O-])c1ccc(-c2csc3nc(-c4ccccc4)nn23)cc1
inactive: [1] -0.5% | [2] -31.2% | [3] -29.9% | [4] 10.4% | [5] -28.2% | [6] -23.2%

c1ccc(N2N=NC3C4CC(C5COCC54)C32)cc1 (stereo not drawn)
inactive: [1] 4.6% | [2] -7.1% | [3] -24.9% | [4] -8.55% | [5] 0.65% | [6] -9.25%

Clc1ccccc1C1N2CCCCC2[C@@H]2c3[nH]c4ccccc4c3CCN12 (stereo partly drawn)
inactive: [1] -14.8% | [2] -1.35% | [3] 9.25% | [4] 9.25% | [5] 12.6% | [6] 2.4%

O=C(O)CCc1nc2c(n1-c1ccccc1)C(=O)c1ccccc1C2=O
inactive: [1] 38.2% | [2] 20.5% | [3] 34.6% | [4] 34.3% | [5] 37.6% | [6] 34.2%

[N-]=[N+]=Nc1ccccc1C(=O)NC(=O)Nc1ccccc1
inactive: [1] -14.1% | [2] 1.95% | [3] 5.5% | [4] -19.2% | [5] 2.45% | [6] -2.1%

CCCCCCCCCCCCOC(=O)NCCCl
inactive: [1] -53% | [2] -106% | [3] -57% | [4] -224% | [5] -27.6% | [6] -60.1%

O=C(O)C(c1ccccc1)C(F)(F)F (stereo not drawn)
inactive: [1] -1.45% | [2] 11.1% | [3] 2.45% | [4] -10.4% | [5] -2.1% | [6] 0.85%

Cc1ccc([N+](=O)[O-])cc1NC(=O)C(=O)Cc1nc2ccc(C(=O)c3ccccc3)cc2[nH]c1=O
inactive: [1] -4.7% | [2] -20.7% | [3] -9.05% | [4] 11.6% | [5] 10.3% | [6] -5.7%

CC/C(=N/NC(=O)NN)c1ccc(Cl)cc1
inactive: [1] -2.2% | [2] 14.3% | [3] -1.2% | [4] -1.8% | [5] 22.6% | [6] 17.6%

Nc1c(S(N)(=O)=O)cc(S(N)(=O)=O)cc1S(N)(=O)=O
inactive: [1] 0.75% | [2] -20.6% | [3] -36% | [4] -24.6% | [5] -29.2% | [6] -16%

Cc1cc(S(=O)(=O)Nc2cc(N)[nH]n2)c(SCc2nc(N)nc(N(C)C)n2)cc1Cl
inactive: [1] 11.2% | [2] 8.7% | [3] -0.1% | [4] 2.7% | [5] 6.6% | [6] 8.05%

CCOC(=O)Nc1nc2ccn(C)c2s1
inactive: [1] 6.3% | [2] -6.9% | [3] 2.15% | [4] -6.4% | [5] 4.6% | [6] -8%

Nc1ccc2nc3n(c(=O)c2c1)CCCCC3
inactive: [1] -25.1% | [2] -11.4% | [3] 1.4% | [4] 23.2% | [5] 0.65% | [6] 10.8%

O=C(ON=C1c2ccccc2C(Br)C(Br)c2ccccc21)c1cc([N+](=O)[O-])cc([N+](=O)[O-])c1 (stereo not drawn)
inactive: [1] 15.8% | [2] 8.85% | [3] 28.8% | [4] -0.6% | [5] 21.1% | [6] 27.5%

[N-]=[N+]=NC(=O)c1cccc2c1Cc1ccccc1-2
inactive: [1] 8.85% | [2] 0.75% | [3] -4.05% | [4] -40.9% | [5] -11.5% | [6] -0.4%

CCC12CC(=O)CCC1CCc1ccc(OC)c(OC)c12 (stereo not drawn)
inactive: [1] -14.6% | [2] 15.9% | [3] -2.4% | [4] -7.2% | [5] 18.4% | [6] 22.2%

C[C@@H]1OC2(O)[C@H]3CCCN3S(=O)(=O)CCN2C1=O (stereo partly drawn)
inactive: [1] 30.5% | [2] -14.8% | [3] -8.05% | [4] 16.7% | [5] -11.7% | [6] -1.2%

O=c1[nH]cc(Cl)cc1[N+](=O)[O-]
inactive: [1] 10.8% | [2] 3.95% | [3] -1.4% | [4] 2.3% | [5] -17.8% | [6] 1.7%

O=C(CC[N+](=O)[O-])OCC1OC(OC(=O)CC[N+](=O)[O-])C(O)C(O)C1O (stereo not drawn)
inactive: [1] 23% | [2] 0.85% | [3] 28.4% | [4] 34.1% | [5] 14.8% | [6] 38.8%

COc1ccc(NC(=S)NNC(=O)c2nsc3ccccc23)cc1
inactive: [1] 32.5% | [2] 9.85% | [3] 20.8% | [4] 7.35% | [5] -0.8% | [6] -0.15%

CC(Oc1ccc2ccccc2c1I)C(=O)O (stereo not drawn)
inactive: [1] 27.9% | [2] 12.8% | [3] 37.8% | [4] 18.6% | [5] 57.4% | [6] 36.8%

O.[Cl][Co]([Cl])[Cl].c1c[nH]cn1.c1c[nH]cn1
inactive: [1] -0.85% | [2] -5.6% | [3] 15% | [4] 1.95% | [5] 8.4% | [6] -2.7%

CCNCCN(CC)CC
inactive: [1] -12.7% | [2] -5.75% | [3] -21.1% | [4] 6.1% | [5] 0% | [6] -17.4%

COc1ccc(NC(=O)NCc2ccc(C)cc2)cc1
inactive: [1] 4.45% | [2] 33.8% | [3] 33.8% | [4] -5.5% | [5] 7.85% | [6] 26.9%
